# Bioassay records from PubChem.
# Most compounds without a hit are left out; they make up all but 2.9% or so of the library.
# S1P4 antag = blocks the human S1P4 receptor; AID 1510; inhibition, % at 4.98 µM; S1P4-expressing cells, antagonist mode, reporter read-out; hit rate 0.26% among 220,000; O95977; in the data active = inhibition above about 29%
# Target sequence (O95977 whole entry, looked up): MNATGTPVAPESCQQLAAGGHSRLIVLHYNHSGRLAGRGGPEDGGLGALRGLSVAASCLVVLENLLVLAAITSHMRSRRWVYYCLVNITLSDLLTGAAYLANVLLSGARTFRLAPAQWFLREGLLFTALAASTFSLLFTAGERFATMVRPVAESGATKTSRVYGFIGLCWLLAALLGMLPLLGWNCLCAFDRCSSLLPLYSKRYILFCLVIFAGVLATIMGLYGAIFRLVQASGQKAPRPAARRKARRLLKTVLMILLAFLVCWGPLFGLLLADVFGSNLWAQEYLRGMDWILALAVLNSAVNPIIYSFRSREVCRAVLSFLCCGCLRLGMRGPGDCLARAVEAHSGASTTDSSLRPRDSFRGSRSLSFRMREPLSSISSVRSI
# S1P3 antagonist = blocks the human S1P3 receptor; Q99500; CHO S1P3 NFAT-BLA reporter, FRET fluorescence, antagonist mode; inhibition, % at 4.98 µM; hit rate 0.27% among 170,000; AID 485;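 active = inhibition above the plate cutoff, the mean inhibition of test wells on that plate plus 3 SD, cut at about 28% in these data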;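 also: cells challenged with S1P at its EC80 of 0.8 µM; blue over green emission ratio from cleaved BLA substrate after 4 h stimulation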
# Hsp70 activator = Hsp70 transcriptional activation, primary screen; hit rate 0.04% among 200,000; activation, % at 10 µM; HeLa Hsp70 promoter luciferase reporter, luminescence; scaled: vehicle 0, proteasome-inhibitor control 100%;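 active = activation above the mean across all tested compounds plus 3 SD, cutoff set per campaign, cut at about 5.5% in these data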
# HSF-1 act = increases HSF-1 driven luciferase reporter signal | hit rate 1.7% among 300,000 | activation, % at 9 µM | NIH3T3-HGL HSF-1 luciferase reporter, MG132, 8 h; 100% = twice DMSO control signal | AID 504408;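 active = mean replicate activation of at least 50% with a set share of replicates each reaching 50%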
# HSF1 inhib = HSF1 inhibition. NIH3T3-HGL HSE-luciferase, MG132-induced, luminescence 8 h; stronger effect = lower value. activity change, negative = inhibition, % at 7.5 µM (by protocol). hit rate 0.77% among 300,000;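 active = more than half of replicate wells show activity change below -50%, luminescence cut by over half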;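 also: luciferase reports HSF-1 transcriptional activity via heat shock element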
# S1P4 ag = agonists of human S1P4 receptor; AID 1509; hit rate 0.35% among 220,000; O95977; S1P4-expressing cell line, agonist reporter assay; activation, % at 4.98 µM; in the data active = activation above about 11%
# Hits are given with their value; i = inactive; nt = no result given.
SMILES,S1P4 antag,S1P3 antagonist,Hsp70 activator,HSF-1 act,HSF1 inhib,S1P4 ag
Cc1ccc(-c2nc(-c3ccccn3)no2)cc1,i,i,i,i,-78,i
O=C(CCCCCN1C(=O)c2ccccc2C1=O)Nc1ccc(C(=O)O)cc1,nt,nt,nt,63,i,nt
Cc1cccc(NC(=S)NC(=O)c2ccc(Br)o2)c1C,i,i,i,91.9,i,i
C=CCn1c(SCC(=O)Nc2ccc3c(c2)OCO3)nnc1-c1ccccc1OC,i,i,i,i,i,i
O=C(CSc1nnc(NC(=O)C2CC2)s1)NCc1ccccc1,nt,nt,nt,i,i,nt
CCc1ccc2[nH]c(O)c(N=Nc3nc(-c4ccccc4)cs3)c2c1,i,nt,i,i,-89,i
COc1ccc(CNC(=S)NC2CCCCC2)cc1,nt,nt,nt,i,i,nt
O=[N+]([O-])c1cccc(S(=O)(=O)Nc2ccc(-c3ccc(N4CCOCC4)nn3)cc2)c1,nt,nt,nt,i,i,nt
Cc1ccc(C)c(C(=O)CSc2nc(N)cc(=O)[nH]2)c1,nt,nt,nt,i,-54.8,nt
Cc1ccc(C2=NN(S(C)(=O)=O)C(c3ccc4c(c3)OCO4)C2)cc1 (stereo not given),i,i,i,80,i,i
Cn1cc(C(=O)N/N=C/C(Br)=C/c2ccccc2)ccc1=O,i,i,i,89.6,i,i
COc1cccc(CN(C)Cc2c(O)ccc3ccccc23)c1,nt,nt,nt,97,i,nt
CC[C@H](C)[C@H](NC(N)=O)C(=O)NCCc1ccc(Cl)cc1Cl,i,i,i,i,i,i
COc1ccc(OC)c(NC(=O)CNC(c2ccccc2)c2ccccc2)c1,nt,nt,nt,62,i,nt
COc1ccc(N(CC(=O)N2CCOCC2)S(C)(=O)=O)cc1OC,nt,nt,nt,i,i,nt
COc1cc2c(cc1OC)C(C(=O)NCC1COc3ccccc3O1)C(c1cccnc1)N(C)C2=O (stereo not given),i,nt,i,nt,nt,i
COc1ccccc1NC(=S)N1CCN(c2ccccc2F)CC1,nt,nt,nt,i,i,nt
Cc1cc(Cl)ccc1OCC(=O)Nc1ccncc1,nt,nt,nt,i,-59,nt
O=C1CC(c2cccc([N+](=O)[O-])c2)c2cc3c(cc2N1)CCC3 (stereo not given),i,i,i,i,i,i
CCOC(=O)CNc1ccc(OC(F)(F)F)cc1,i,i,nt,i,i,i
COc1cccc(C(=O)COC(=O)CCCC(=O)NC2CCCCC2)c1,nt,nt,nt,i,i,nt
CC(=O)Nc1ccc(NC(=O)COC(=O)c2cc(S(=O)(=O)N(C)C)ccc2N2CCCC2)cc1,nt,nt,nt,i,i,nt
Cc1n[nH]c(=S)n1/N=C/c1c(O)ccc2ccccc12,nt,nt,nt,i,i,nt
Cc1cccc(N2C(=N)SCC2=O)c1C,i,i,i,77,i,i
CC(C)(C)c1ccc(OCc2ccc(C(=O)N3CCOCC3)o2)cc1,i,i,i,58,i,i
SMILES,S1P4 antag,S1P3 antagonist,Hsp70 activator,HSF-1 act,HSF1 inhib,S1P4 ag
COCCNC(=O)Cn1cnc2c1c(=O)n(C)c(=O)n2C,i,nt,i,56,i,i
CCOC(=O)c1cnc2c(c(C)nn2C)c1Oc1ccc(Cl)cc1,i,nt,i,i,i,i
COc1ccc(NC(=O)CN2CCN(c3c(C)cccc3C)CC2)cc1,nt,nt,nt,i,i,nt
Cc1cnc(C(=O)Nc2ccccc2-n2cccc2)cn1,i,i,i,i,-60,i
Cc1ccccc1Cn1nc(C)c(NC(=O)C2c3ccccc3Oc3ccccc32)c1C,i,i,i,69.8,i,i
Clc1cccc(OCc2nnc(-c3ccccc3Br)o2)c1,nt,nt,nt,i,i,nt
Clc1ccc(OCc2nnc(-c3ccccc3Br)o2)cc1,i,i,i,i,i,i
CC(Sc1ncnc2c1cnn2-c1ccccc1)C(=O)NCC1CCCO1 (stereo not given),nt,nt,nt,i,i,nt
S=C(NCCC(c1ccccc1)c1ccccc1)Nc1ccc(Cl)cc1,i,nt,i,54,i,i
O=C(COC(=O)/C=C/c1ccc(C(F)(F)F)cc1)NC1CC1,nt,nt,nt,i,-56,nt
COc1ccccc1C(=O)Nc1ccc2ccccc2c1,nt,nt,nt,66,i,nt
O=C(/C=C/c1ccco1)N(Cc1ccc(Cl)cc1)C1CCS(=O)(=O)C1 (stereo not given),i,i,nt,i,i,i
Cc1cc(N2CCCC(C(=O)Nc3cccc(Cl)c3)C2)n2ncnc2n1 (stereo not given),i,i,i,i,i,i
CN1C(C(=O)NCc2ccco2)CC2Cn3c(nc4cc(Cl)c(Cl)cc43)C21 (stereo not given),nt,nt,nt,i,i,nt
COc1ccc(-n2c(=O)c3c4c(sc3n(CC(N)=O)c2=O)CCCCC4)cc1,i,i,nt,52,i,i
COc1ccc(-c2cc(C)no2)cc1S(=O)(=O)N1CCN(C(=O)c2ccco2)CC1,nt,nt,nt,i,i,nt
Cc1ccc(CNC(=O)Nc2cccs2)cc1,i,nt,i,73,i,i
O=C(O)CC1=C(Nc2ccccc2)C(=O)N(c2ccccc2)C1c1ccc(F)cc1 (stereo not given),i,i,i,i,i,i
Brc1ccc(OCc2nnnn2-c2ccccc2)cc1,i,i,i,i,i,i
Nc1nc(F)nc2c1ncn2[C@@H]1O[C@H](CO)[C@@H](O)[C@H]1O,nt,nt,nt,i,-56,nt
CCOc1cc(/C=C\c2[nH]c(=O)[nH]c(=O)c2[N+](=O)[O-])ccc1OC(C)CC (stereo not given),i,nt,i,64,i,i
Cc1ccc(COc2ccc(/C=N/NC(=O)c3ccc(CN4CCOCC4)cc3)cc2)cc1,i,i,i,i,i,i
CC(C)NC(=S)N1CCN(S(=O)(=O)c2cccc(C(F)(F)F)c2)CC1,i,i,i,i,i,i
Cn1c2c(c(=O)n(C)c1=O)C(CC(=O)Nc1ccccc1)C(=O)N2 (stereo not given),i,i,i,i,-67,i
CCOc1ccc(CN2C(=O)CC(=O)N(S(=O)(=O)c3ccc(OCC)cc3)C2=O)cc1,i,i,nt,i,i,i
SMILES,S1P4 antag,S1P3 antagonist,Hsp70 activator,HSF-1 act,HSF1 inhib,S1P4 ag
Cc1nc(SC(C)C(=O)NCC2CCCO2)c2cc(-c3ccccc3)sc2n1 (stereo not given),nt,nt,nt,71,i,nt
CCCNC(=O)c1ccc2c(=O)c(O)c(-c3cccc(Br)c3)[nH]c2c1,nt,nt,nt,i,-52,nt
Cc1ccc(N(C(=O)c2csnn2)C(C(=O)NC2CCCC2)c2ccccn2)cc1 (stereo not given),nt,nt,nt,i,i,nt
O=C(CCCC(=O)N(c1ccc2c(c1)OCCO2)C(C(=O)NC1CCCCC1)c1ccc(Cl)cc1)Nc1ccccn1 (stereo not given),i,nt,i,i,-65.9,i
CCCCn1c(=O)c2c(O)cc(=O)oc2c2ccccc21,i,nt,i,i,i,i
O=C(/C=C/NNC(=O)c1ccc(Cl)cc1)c1ccccc1,i,i,i,i,i,i
O=C(Cn1cccn1)N1CCCC(N2CCN(c3ccccc3F)CC2)C1 (stereo not given),nt,nt,nt,i,i,nt
C=CCn1c(O)c(C2=c3ccccc3=NC2=O)c2ccccc21,nt,nt,nt,257,i,nt
CCN(CC)Cc1c(O)c(Cl)cc2c(C)cc(=O)oc12,i,i,i,i,i,i
CC(C)(C)NC(=O)c1cccc(NC(=O)CSc2ccc(Cl)cc2)c1,i,i,i,172.8,i,i
c1ccc(-c2ccc3c(c2)NCCN3)cc1,i,i,nt,i,i,i
